Holding throughout (experiment): DAPPL (digital affinity profiling via proximity ligation, sequencing); 10 mM Tris-HCl pH 7.5, 50 mM NaCl, 1 mM DTT, 4% glycerol, room temperature, 30 min; GST-TFs on glutathione beads, 16-mer random dsDNA library, 0.1% formaldehyde crosslink after washing; high values mean tight binding
One assay addresses T1, FLI1 (Homo sapiens, UniProt Q01543 1-452).
T1 sequence: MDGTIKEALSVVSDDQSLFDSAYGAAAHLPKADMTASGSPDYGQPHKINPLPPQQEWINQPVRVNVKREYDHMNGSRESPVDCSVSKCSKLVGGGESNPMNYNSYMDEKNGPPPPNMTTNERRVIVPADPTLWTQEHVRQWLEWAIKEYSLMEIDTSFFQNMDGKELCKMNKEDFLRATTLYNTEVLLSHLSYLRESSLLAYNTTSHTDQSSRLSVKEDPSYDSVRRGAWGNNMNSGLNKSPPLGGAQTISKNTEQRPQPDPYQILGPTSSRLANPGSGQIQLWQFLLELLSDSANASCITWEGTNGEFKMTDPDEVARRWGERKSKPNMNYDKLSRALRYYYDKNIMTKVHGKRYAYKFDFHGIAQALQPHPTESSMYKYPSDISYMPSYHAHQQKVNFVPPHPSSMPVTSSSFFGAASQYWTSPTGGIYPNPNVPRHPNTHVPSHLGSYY
As to conditions: protein: recombinant; tags: N-terminal GST; dsDNA, one strand shown. A digest of the protocol:
(§1)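 Pools of DNA-barcoded human transcription factors, expressed in yeast as GST fusions on glutathione beads and combined with a tag-only sample, were incubated with 200 nmole of a 16-mer random double-stranded DNA library. Incubation took 30 min at room temperature in Tris/NaCl/DTT/glycerol buffer and was followed by washing, 0.1% formaldehyde crosslinking, proximity ligation (BsaI/T4 ligase, 1 h, 37 °C), PCR amplification and sequencing on an Illumina NextSeq500. Binding signal is the ratio of a hexamer's read frequency for a factor to its frequency for the tag-only sample.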

Another assay addresses T2, ELK1 (Homo sapiens, UniProt P19419 1-428).
T2 sequence: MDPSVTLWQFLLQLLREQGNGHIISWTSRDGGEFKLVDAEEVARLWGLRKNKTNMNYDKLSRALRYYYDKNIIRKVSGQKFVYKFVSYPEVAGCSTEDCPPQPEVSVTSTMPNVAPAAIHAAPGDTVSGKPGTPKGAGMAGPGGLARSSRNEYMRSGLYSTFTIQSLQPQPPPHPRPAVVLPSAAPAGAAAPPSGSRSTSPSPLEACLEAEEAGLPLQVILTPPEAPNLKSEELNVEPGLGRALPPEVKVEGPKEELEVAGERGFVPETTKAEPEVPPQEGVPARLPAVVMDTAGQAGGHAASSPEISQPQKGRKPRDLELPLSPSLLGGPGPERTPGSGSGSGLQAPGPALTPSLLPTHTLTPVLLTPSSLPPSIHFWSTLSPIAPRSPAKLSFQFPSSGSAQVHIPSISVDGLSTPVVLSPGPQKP
Conditions: protein: recombinant; tags: N-terminal GST; dsDNA, one strand shown. A digest of the protocol: as §1

For another assay, the target named is T3, GABPA (Homo sapiens, UniProt Q06546 1-454).
T3 sequence: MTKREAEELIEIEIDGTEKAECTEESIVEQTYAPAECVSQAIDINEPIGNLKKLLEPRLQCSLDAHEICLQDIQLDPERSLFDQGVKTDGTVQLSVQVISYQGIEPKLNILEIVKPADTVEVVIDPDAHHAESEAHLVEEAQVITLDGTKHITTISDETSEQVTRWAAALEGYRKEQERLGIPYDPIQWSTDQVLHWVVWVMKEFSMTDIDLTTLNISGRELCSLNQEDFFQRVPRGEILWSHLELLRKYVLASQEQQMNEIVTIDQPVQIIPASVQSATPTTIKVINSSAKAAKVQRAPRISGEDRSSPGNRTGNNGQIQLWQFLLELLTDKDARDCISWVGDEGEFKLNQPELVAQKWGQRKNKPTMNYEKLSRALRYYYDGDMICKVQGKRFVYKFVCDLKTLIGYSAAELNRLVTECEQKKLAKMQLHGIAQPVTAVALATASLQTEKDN
Conditions: protein: recombinant; tags: N-terminal GST; dsDNA, one strand shown. The method, boiled down: as §1

The next assay deals with T4, ERG (Homo sapiens, UniProt P11308 1-479).
T4 sequence: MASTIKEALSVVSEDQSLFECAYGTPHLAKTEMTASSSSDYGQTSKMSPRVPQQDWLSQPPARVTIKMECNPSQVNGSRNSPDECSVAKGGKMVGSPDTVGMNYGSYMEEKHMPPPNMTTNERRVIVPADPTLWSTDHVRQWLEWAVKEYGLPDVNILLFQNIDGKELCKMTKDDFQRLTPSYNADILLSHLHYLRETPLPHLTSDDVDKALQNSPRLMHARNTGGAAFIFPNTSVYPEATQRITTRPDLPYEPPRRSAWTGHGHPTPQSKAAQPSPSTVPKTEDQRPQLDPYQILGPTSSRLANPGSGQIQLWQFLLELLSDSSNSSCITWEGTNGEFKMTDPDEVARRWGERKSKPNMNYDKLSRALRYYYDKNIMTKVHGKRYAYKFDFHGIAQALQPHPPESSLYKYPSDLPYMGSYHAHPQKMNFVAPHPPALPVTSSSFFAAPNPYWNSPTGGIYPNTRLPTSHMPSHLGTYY
Conditions: protein: recombinant; tags: N-terminal GST; dsDNA, one strand shown. The method, boiled down:
as §1

Another assay addresses ELF1 (Homo sapiens, UniProt P32519 1-619). Conditions: protein: recombinant; tags: N-terminal GST; dsDNA, one strand shown. The method, boiled down:
as §1

A further assay addresses T5, EHF (Homo sapiens, UniProt Q9NZC4 1-300).
T5 sequence: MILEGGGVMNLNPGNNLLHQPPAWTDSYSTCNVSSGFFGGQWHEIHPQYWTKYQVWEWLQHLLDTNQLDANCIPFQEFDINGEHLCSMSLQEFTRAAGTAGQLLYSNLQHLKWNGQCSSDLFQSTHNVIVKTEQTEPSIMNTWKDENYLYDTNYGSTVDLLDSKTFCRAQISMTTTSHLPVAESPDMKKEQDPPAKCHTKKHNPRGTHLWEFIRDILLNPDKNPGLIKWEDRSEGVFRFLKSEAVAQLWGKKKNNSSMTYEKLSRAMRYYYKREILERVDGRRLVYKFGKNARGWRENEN
Conditions: protein: recombinant; tags: N-terminal GST; dsDNA, one strand shown. A digest of the protocol: as §1

A further assay addresses SPI1 (Homo sapiens, UniProt P17947 1-270). Conditions: protein: recombinant; tags: N-terminal GST; dsDNA, one strand shown. The method, boiled down: as §1
The next assay deals with SPIB (Homo sapiens, UniProt Q01892 1-262). Conditions: protein: recombinant; tags: N-terminal GST; dsDNA, one strand shown. A digest of the protocol: as §1
In another assay the target is T6, FEV (Homo sapiens, UniProt Q99581 1-238).
T6 sequence: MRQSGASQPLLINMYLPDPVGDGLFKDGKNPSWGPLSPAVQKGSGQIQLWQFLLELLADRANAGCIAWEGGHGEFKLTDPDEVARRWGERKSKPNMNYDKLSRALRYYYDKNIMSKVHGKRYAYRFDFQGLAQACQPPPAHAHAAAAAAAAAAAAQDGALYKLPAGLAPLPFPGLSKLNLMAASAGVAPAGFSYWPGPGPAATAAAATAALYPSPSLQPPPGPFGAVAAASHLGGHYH
Conditions: protein: recombinant; tags: N-terminal GST; dsDNA, one strand shown. The method, boiled down: as §1

The target of the next assay is ETV5 (Homo sapiens, UniProt P41161 1-510). Conditions: protein: recombinant; tags: N-terminal GST; dsDNA, one strand shown. The method, boiled down:
as §1

The target in another assay is HSF1 (Homo sapiens, UniProt Q00613 1-529). Conditions: protein: recombinant; tags: N-terminal GST; chain copies: 3; dsDNA, one strand shown. A digest of the protocol:
as §1

In a further assay the target is T7, SPIC (Homo sapiens, UniProt Q8N5J4 1-248).
T7 sequence: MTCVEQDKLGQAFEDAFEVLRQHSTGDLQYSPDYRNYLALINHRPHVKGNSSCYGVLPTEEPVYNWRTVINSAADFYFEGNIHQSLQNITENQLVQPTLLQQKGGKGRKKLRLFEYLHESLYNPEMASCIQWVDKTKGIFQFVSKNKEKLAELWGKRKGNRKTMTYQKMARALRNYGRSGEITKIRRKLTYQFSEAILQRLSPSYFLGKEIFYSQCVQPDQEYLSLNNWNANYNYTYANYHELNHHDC
Conditions: protein: recombinant; tags: N-terminal GST; dsDNA, one strand shown. The method, boiled down:
as §1

The next assay has as its target ELF4 (Homo sapiens, UniProt Q99607 1-663). As to conditions: protein: recombinant; tags: N-terminal GST; dsDNA, one strand shown. A digest of the protocol:
as §1

A further assay deals with T8, ELK4 (Homo sapiens, UniProt P28324-2 1-405).
T8 sequence: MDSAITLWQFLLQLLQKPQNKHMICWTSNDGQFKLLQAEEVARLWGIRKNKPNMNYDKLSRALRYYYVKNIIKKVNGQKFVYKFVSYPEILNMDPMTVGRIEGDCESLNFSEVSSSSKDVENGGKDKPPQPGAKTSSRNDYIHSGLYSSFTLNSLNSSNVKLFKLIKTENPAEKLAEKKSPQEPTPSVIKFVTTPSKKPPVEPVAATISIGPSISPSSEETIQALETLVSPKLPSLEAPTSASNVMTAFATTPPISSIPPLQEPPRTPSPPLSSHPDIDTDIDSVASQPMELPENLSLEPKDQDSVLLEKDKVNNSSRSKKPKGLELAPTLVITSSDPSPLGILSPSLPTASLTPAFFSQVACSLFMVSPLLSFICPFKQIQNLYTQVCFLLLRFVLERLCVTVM
As to conditions: protein: recombinant; tags: N-terminal GST; dsDNA, one strand shown. A digest of the protocol:
as §1

For a further assay, the target named is T9, ETV2 (Homo sapiens, UniProt O00321 1-342).
T9 sequence: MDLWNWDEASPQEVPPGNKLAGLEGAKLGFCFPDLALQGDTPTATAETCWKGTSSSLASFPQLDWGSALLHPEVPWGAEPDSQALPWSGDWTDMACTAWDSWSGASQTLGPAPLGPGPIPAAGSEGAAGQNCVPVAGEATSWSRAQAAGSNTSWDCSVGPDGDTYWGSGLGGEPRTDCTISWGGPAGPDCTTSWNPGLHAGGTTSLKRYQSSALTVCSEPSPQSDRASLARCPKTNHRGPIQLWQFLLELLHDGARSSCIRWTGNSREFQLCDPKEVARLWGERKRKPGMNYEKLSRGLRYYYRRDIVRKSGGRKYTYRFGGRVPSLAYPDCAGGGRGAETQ
As to conditions: protein: recombinant; tags: N-terminal GST; dsDNA, one strand shown. A digest of the protocol: as §1

The target of another assay is T10, ELF3 (Homo sapiens, UniProt P78545 1-371).
T10 sequence: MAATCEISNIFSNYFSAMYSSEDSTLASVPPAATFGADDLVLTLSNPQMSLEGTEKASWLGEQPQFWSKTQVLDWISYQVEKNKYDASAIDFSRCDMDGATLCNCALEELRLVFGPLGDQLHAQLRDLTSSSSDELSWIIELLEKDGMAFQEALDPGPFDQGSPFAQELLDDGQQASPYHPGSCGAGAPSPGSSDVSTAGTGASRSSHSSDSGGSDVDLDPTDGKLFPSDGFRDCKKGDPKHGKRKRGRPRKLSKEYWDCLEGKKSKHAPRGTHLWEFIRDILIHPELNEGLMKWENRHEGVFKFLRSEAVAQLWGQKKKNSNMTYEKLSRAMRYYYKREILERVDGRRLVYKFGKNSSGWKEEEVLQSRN
As to conditions: protein: recombinant; tags: N-terminal GST; dsDNA, one strand shown. A digest of the protocol: as §1

A further assay concerns the target CRX (Homo sapiens, UniProt O43186 1-299). Conditions: protein: recombinant; tags: N-terminal GST; dsDNA, one strand shown. A digest of the protocol:
as §1

A further assay has as its target ETV1 (Homo sapiens, UniProt P50549 1-477). Conditions: protein: recombinant; tags: N-terminal GST; dsDNA, one strand shown. The method, boiled down:
as §1

Chain of ETV1 (P50549 whole entry): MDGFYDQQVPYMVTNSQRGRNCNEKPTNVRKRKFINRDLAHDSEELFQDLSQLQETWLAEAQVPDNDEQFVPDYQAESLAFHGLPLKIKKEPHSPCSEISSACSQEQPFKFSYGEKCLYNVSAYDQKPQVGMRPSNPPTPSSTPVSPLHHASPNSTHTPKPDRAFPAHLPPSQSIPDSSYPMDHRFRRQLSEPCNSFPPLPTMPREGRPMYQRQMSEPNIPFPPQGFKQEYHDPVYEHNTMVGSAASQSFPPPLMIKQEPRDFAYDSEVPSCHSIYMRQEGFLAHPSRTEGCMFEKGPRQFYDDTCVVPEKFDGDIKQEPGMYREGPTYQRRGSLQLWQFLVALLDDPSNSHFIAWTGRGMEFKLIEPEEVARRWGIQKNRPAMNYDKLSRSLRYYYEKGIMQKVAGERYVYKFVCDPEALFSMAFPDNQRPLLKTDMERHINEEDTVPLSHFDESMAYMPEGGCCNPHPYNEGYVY
Chain of ELF1 (P32519 whole entry): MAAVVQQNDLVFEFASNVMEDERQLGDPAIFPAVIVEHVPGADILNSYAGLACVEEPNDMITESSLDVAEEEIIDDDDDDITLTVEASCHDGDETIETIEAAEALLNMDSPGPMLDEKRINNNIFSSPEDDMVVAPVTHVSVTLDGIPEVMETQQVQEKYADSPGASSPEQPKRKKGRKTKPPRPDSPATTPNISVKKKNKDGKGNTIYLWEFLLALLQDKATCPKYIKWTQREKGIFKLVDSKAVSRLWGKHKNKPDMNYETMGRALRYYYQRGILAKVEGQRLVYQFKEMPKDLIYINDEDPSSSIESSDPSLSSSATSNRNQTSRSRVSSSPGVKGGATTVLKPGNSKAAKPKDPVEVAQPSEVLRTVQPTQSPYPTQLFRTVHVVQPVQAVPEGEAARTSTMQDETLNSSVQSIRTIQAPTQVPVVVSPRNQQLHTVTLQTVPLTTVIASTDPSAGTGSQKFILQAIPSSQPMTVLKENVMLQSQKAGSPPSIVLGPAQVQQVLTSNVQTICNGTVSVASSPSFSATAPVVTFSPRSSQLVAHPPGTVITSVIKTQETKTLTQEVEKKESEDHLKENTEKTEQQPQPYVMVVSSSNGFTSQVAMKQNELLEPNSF
Chain of CRX (O43186 whole entry): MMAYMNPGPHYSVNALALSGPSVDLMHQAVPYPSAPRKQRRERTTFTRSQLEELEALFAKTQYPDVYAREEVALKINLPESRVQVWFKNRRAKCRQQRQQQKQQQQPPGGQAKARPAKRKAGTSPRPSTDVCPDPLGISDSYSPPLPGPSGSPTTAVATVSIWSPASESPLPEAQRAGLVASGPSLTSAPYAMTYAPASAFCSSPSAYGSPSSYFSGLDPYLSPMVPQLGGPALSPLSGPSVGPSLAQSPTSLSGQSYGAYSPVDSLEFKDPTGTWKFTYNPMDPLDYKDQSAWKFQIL
Chain of SPIB (Q01892 whole entry): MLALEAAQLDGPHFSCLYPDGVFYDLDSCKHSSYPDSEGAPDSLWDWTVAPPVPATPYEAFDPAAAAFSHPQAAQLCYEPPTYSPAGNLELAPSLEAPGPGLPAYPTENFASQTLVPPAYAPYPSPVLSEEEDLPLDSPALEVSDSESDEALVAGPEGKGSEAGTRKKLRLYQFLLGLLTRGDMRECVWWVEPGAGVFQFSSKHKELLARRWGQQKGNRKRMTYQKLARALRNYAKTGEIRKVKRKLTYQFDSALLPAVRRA
Chain of ELF4 (Q99607 whole entry): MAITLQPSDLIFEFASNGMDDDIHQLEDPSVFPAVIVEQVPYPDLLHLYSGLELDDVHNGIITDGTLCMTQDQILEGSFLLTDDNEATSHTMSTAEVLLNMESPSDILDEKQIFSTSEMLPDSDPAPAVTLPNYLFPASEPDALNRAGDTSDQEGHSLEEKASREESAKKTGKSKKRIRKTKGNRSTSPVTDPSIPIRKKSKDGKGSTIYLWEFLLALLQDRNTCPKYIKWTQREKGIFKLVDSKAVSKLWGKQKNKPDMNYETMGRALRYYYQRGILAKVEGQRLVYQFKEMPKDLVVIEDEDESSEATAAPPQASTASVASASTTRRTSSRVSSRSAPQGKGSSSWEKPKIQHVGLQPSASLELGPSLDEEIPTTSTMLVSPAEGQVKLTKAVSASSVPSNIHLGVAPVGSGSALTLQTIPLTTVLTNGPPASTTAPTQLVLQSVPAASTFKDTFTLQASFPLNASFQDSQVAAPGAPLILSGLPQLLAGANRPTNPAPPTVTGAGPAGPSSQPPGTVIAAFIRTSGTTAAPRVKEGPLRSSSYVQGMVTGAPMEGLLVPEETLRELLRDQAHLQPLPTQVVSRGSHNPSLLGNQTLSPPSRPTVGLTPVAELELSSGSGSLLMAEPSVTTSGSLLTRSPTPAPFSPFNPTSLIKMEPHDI
Chain of ETV5 (P41161 whole entry): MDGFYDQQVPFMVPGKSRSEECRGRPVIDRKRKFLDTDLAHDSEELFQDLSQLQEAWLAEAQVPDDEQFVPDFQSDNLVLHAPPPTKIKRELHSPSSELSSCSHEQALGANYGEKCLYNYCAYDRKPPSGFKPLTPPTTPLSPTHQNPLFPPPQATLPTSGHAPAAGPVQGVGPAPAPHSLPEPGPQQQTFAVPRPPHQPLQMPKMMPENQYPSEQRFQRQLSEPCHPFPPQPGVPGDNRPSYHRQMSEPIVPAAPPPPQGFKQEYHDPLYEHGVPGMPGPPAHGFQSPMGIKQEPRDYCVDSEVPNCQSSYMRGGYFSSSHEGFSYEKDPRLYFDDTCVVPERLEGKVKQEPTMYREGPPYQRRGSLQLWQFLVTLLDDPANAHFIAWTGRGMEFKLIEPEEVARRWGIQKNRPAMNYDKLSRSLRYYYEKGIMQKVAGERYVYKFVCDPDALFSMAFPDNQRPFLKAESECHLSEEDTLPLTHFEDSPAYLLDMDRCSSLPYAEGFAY
Chain of HSF1 (Q00613 whole entry): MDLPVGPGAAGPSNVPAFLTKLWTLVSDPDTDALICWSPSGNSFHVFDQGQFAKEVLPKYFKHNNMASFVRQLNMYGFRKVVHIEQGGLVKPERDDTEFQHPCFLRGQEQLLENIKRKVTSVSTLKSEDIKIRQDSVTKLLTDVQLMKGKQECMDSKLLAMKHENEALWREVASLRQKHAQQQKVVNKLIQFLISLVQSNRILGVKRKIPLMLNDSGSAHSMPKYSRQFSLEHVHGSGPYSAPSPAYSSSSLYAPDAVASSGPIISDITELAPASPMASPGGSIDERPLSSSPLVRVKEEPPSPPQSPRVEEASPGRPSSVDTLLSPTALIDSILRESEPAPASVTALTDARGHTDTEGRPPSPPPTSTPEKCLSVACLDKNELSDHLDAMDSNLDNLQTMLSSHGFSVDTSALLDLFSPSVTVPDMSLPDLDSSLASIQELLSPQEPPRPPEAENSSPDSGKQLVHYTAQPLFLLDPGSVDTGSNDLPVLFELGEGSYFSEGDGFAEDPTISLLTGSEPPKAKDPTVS

Take AGGCTC: the binding signal was 1.04 fold enrichment (6-mer frequency, TF over GST control) with FLI1; 1.03 fold enrichment (6-mer frequency, TF over GST control) in the assay with ELK1; 1.12 fold enrichment (6-mer frequency, TF over GST control) in the assay with GABPA; 1.06 fold enrichment (6-mer frequency, TF over GST control) with ERG; 1.12 fold enrichment (6-mer frequency, TF over GST control) with ELF1; 1.08 fold enrichment (6-mer frequency, TF over GST control) in the assay with EHF. The binding signal was 1.02 fold enrichment (6-mer frequency, TF over GST control) with SPI1; 1.03 fold enrichment (6-mer frequency, TF over GST control) in the assay with SPIB; 1.06 fold enrichment (6-mer frequency, TF over GST control) with FEV; 1.02 fold enrichment (6-mer frequency, TF over GST control) in the assay with ETV5; 1.14 fold enrichment (6-mer frequency, TF over GST control) with HSF1; 1.15 fold enrichment (6-mer frequency, TF over GST control) in the assay with SPIC. Moreover, the binding signal in the assay with ELF4 was 1.07 fold enrichment (6-mer frequency, TF over GST control); in the assay with ELK4, 1.06 fold enrichment (6-mer frequency, TF over GST control); with ETV2, 1.01 fold enrichment (6-mer frequency, TF over GST control); with ELF3, 1.02 fold enrichment (6-mer frequency, TF over GST control); with CRX it was 1.29 fold enrichment (6-mer frequency, TF over GST control); in the assay with ETV1, 1.06 fold enrichment (6-mer frequency, TF over GST control).

Values taken from PMC7862700, “An all-to-all approach to the identification of sequence-specific readers for epigenetic DNA modifications on cytosine”.
